Experimental data published in PubChem BioAssay AID1117319 (Southern Research Institute, 2015).
Values joined by “and” are separate entries in the source; they are usually repeats but may differ in a detail not shown here. Equal values may be shown once. Screen size: about 260,000 compounds; about 1,500 (0.58%) were called active. Roughly 5% stayed inconclusive and do not appear here.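 Rule for the calls: active = inhibition above a set limit at one or more doses, reproduced on every date tested; inconclusive = results disagree between test dates, or hit never tested in dose response; inactive = the rest.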 These entries were drawn from the full list. Results with a measured potency or affinity are listed apart.

Each compound was assayed against Virion infectivity factor (Human immunodeficiency virus type 1 group M subtype B (isolate BH10)) + Virion infectivity factor (Human immunodeficiency virus type 1 group M subtype B (isolate BRU/LAI)) + Virion infectivity factor (Human immunodeficiency virus type 1 group M subtype B (isolate PCV12)) + Virion infectivity factor (Human immunodeficiency virus type 1 group M subtype B (isolate HXB2)) + DNA dC->dU-editing enzyme APOBEC-3G (Homo sapiens) (UniProt P69720+P69721+P69722+P69723+Q9HC16) (assay: HIV-1 Vif–A3G interaction blockers – biochemical, TR-FRET, GST-Vif 1-94, biotin-A3G peptide, dose response retest, primary screen (AID 1117319;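 note: Vif residues 1-94 fused to GST binding biotinylated APOBEC3G peptide 110-148; 0% = full assay without inhibitor and 100% = GST in place of GST-Vif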)). Conditions: TR-FRET GST-Vif / biotin-A3G peptide binding; active compounds read high.

inhibition, inactive:
O=C(COC(=O)CCCSc1nc2ccccc2[nH]1)Nc1cccc(F)c1 -3.43%, COC(=O)c1ccc(Cn2nnc3ccccc32)cc1 26.1%, Cc1ccc(S(=O)(=O)N2C(=O)CCC2C(N)=O)cc1 (configuration not stated) -11.2%, O=C(C1CCCO1)N1CCC(O)(c2ccccc2)CC1 (configuration not stated) -9.62%, O=C(C1CCCO1)N1CCN(C(=S)NC2CC2)CC1 (configuration not stated) -5.45%, Cc1c(C)c(C)c(CN2CCSCC2)c(C)c1C 21.2%, CCN(C(=O)CN1CCN(c2ccc(OC)cc2)CC1)c1c(N)n(Cc2ccccc2)c(=O)[nH]c1=O 20.7%, CC(C)CN(C(=O)CN1CCN(c2ccc([N+](=O)[O-])cc2)CC1)c1c(N)n(CC(C)C)c(=O)[nH]c1=O 13.2%, CCN(C(=O)CN1CCN(c2ccccc2)CC1)c1c(N)n(Cc2ccccc2)c(=O)[nH]c1=O -6.89%, CC(=O)c1ccc(N2CCN(CC(=O)N(CC(C)C)c3c(N)n(CC(C)C)c(=O)[nH]c3=O)CC2)cc1 19.2%, Cc1cc(C(C)(C)C)oc1C(=O)N(CC(=O)NC1CCCC1)Cc1ccc(F)cc1 0.27%, CCOC(=O)C1(Cc2cccc(F)c2)CCN(Cc2ccon2)CC1 -4.55%, Cc1ccccc1C(=O)O/N=C1\CCS(=O)(=O)c2sccc21 1.21%, CCOc1ccc(S(=O)(=O)Nc2cc(OC)ccc2OC)cc1 6.81%, CCCCOc1ccc(S(=O)(=O)Nc2cc(OC)ccc2OC)cc1 1.88%, CCOc1ccc(/C=N/NC(=O)CN2CCCCCCC2)cc1 7.01%, COc1ccc(NC(=O)NNC(=O)c2ccc(Cl)cc2Cl)cc1OC 0.67%, O=C(O)c1ccc(NS(=O)(=O)c2ccc3c(c2)C2C=CCC2C(c2ccccc2F)N3)cc1 (configuration not stated) -10%, COc1cccc(NS(=O)(=O)c2ccc3c(c2)NC(=O)CC(=O)N3)c1 -6.3%, O=C(O)c1cccc(S(=O)(=O)Nc2ccccc2Cl)c1 65.8%, Cc1c(Cl)cccc1NS(=O)(=O)c1ccccc1 -1.9%, CN(C)CCNC(=O)Cn1nc(C(F)F)cc1C1CC1 12.5%, O=C(Nc1nc2c(ccc3ccccc32)s1)c1cc([N+](=O)[O-])ccc1N1CCOCC1 -2.48%, CC(=O)Oc1ccccc1C(=O)N1CCN(S(=O)(=O)c2ccc3ccccc3c2)CC1 -7.33%, CC(=O)c1ccc(NC(=O)Cn2nc(C)cc2C)cc1 1.14%, Cc1cc(C)n(CC(=O)NNC(=O)c2ccc(S(C)(=O)=O)cc2)n1 -6.9%, Cc1nc(C)n(CC(O)COc2ccc(C(=O)c3ccccc3)cc2)n1 (configuration not stated) 11.5%, Cc1cc2oc(=O)cc(CN3CCCCC3)c2cc1O -5.08%, CCCc1cc(=O)oc2c(CN3CCCC3)c(O)c(Cl)cc12 8.61%, CCc1cc(=O)oc2cc(C)c(CN3CCCC(C)C3)c(O)c12 (configuration not stated) 11.2% and 11.8%, CCCc1cc(=O)oc2c(CN3CCCC3)c(O)ccc12 -2.7%, Fc1ccc2nc(Nc3ccccc3)sc2c1 -8.41%, CCCCNC(=O)CN1CCN(Cc2ccc3cc(OC)ccc3c2)CC1 -10.8%, CCN1CCc2c(sc3c2c(NCc2ccco2)nc2nnnn23)C1 11.3%, CSc1nc(NCc2ccco2)c2c3c(sc2n1)CN(C)CC3 21.2%, Cc1ccc(OCC(=O)N/N=C2/SCC(=O)N2Cc2ccco2)cc1 11.4%, Cc1ccc(-c2nnc(SCC(=O)NNC(=O)COc3cccc(C)c3)n2C)cc1 -3.33%, COCCn1c(C)cc(C(=O)CSc2nc3ccccc3c(=O)[nH]2)c1C 25.5%, C=CCn1c(C)cc(C(=O)CSc2nc3ccccc3c(=O)[nH]2)c1C 11.7%, COc1ccccc1C1CCN(Cc2ccc(Cl)c(Cl)c2)CC1 -7.3%, CC(C)(C)C(=O)Cn1c[n+](N)cn1 2.71%, Cc1c(Br)c(=O)oc2c(C)c(O)ccc12 -26.6%, Cc1c(Br)c(=O)oc2c(Br)c(O)ccc12 -6.73%, Cc1cc(SCC(=O)N/N=C/c2ccc(O)cc2O)c(C)cc1Br 31.7%, Cc1cc(SCC(=O)N/N=C/c2ccc(O)c(O)c2)c(C)cc1Br 7.89%, COc1ccc(CN2C(=O)c3cccnc3C2=O)cc1S(=O)(=O)N1CCCCC1C (configuration not stated) 1.43%, CCOC(=O)C1=C(C)C(c2ccccc2OC)NC(=O)N1 (configuration not stated) 25.5%, O=C(c1ccccc1)c1ccc(Oc2ncccn2)cc1 -0.66%, N#CCc1ccc(Oc2ncccn2)cc1 2.04%, O=C(COC(=O)c1ccccc1Nc1ccc(SC(F)F)cc1)NC1CC1 -3.33%, CCCCCOc1ccc(C(=O)NCC(=O)NCC(=O)OCC)cc1 21.7%, CCCCOc1ccc(C(=O)NCC(=O)OCCCOC(=O)CNC(=O)c2ccc(OCCCC)cc2)cc1 -9.89%, NC(=O)c1cc2n(n1)C(C(F)(F)F)CC(c1ccco1)N2 (configuration not stated) 28%, NC(=O)C1CCN(C(=O)c2cc3n(n2)C(C(F)(F)F)CC(c2ccco2)N3)CC1 (configuration not stated) 21.3%, O=C(O)c1cc2n(n1)C(C(F)(F)F)CC(c1ccco1)N2 (configuration not stated) 23.7%, COc1ccccc1N1CCN(C(=O)c2cc3n(n2)C(C(F)(F)F)CC(c2ccco2)N3)CC1 (configuration not stated) 3.76%, O=C(c1cc(-n2cnnc2)ccc1Cl)N1CCN(c2nc(-c3ccccc3)cs2)CC1 -0.17%, O=C(NC12CC3CC(CC(C3)C1)C2)N(Cc1ccccc1)Cc1ccncc1 -2.12%, Cc1cc(C)n2nc(SCCCC(=O)c3ccccc3)nc2n1 -0.54%, COc1ccccc1NC(=S)NNC(=O)c1cc(C)n(C)n1 5.87%, COc1ccc2[nH]c(C)c(CCNC(=S)Nc3ccccc3C)c2c1 -0.27%, O=c1oc2ccccc2c2oc3cc(O)c(O)cc3c12 24.2%, O=c1oc2cc(O)ccc2c2oc3cc(O)ccc3c12 21.4%, O=c1oc2cc(O)c(Cl)cc2c2ccccc12 -238%, O=c1oc2cc(O)ccc2c2ccccc12 -45.8%, COc1cccc(NC(=O)CN(C)C(=O)c2cc(-c3cccc(Br)c3)nc3ccccc23)c1 4.76%, CCOC(=O)c1nc(NCc2cccc(OC)c2)c2ccccc2n1 -2.69%, O=C(COC(=O)c1cc(=O)[nH]c2ccccc12)NC1CCCC1 8.34%, CCOC(=O)c1cnc2c(C(=O)OCC)cnn2c1N 4.51%, CCOC(=O)c1cnc2c(C#N)cnn2c1N -5.32%, CCSc1nc(-c2ccccc2)c(-c2ccccc2)n1CC(O)CO (configuration not stated) -5.14%, CCc1ccc[n+](-c2[nH]c(=O)sc2/C=N/NC([S-])=Nc2ccccc2)c1 30%, Cc1ccc[n+](-c2[nH]c(=O)sc2/C=N/N=C(\[O-])CCn2c3ccccc3c3ccccc32)c1 -0.87%, O=C(Nc1ccc(F)cc1Cl)c1ccc2c(=O)n3c(nc2c1)CCC3 2.76%, O=C(CSc1ccc2c(c1)OCCO2)N1CCN(c2ccccc2O)CC1 14.3%, Nc1cc(Cl)ccc1Oc1ccc(Cl)cc1 14.4%, Nc1cc(Cl)ccc1Oc1ccccc1 -0.78%, CC(=O)Nc1ccc(S(=O)(=O)NCCC(=O)N2CCC(Cc3ccccc3)CC2)cc1 -8.11%, CCC(=O)N(CCC1(C(C)C)CCOC(C)(C)C1)Cc1ccco1 (configuration not stated) 1.68%, CC(C)(C)CN1CCNC(=O)C1CC(=O)NCCN1CCCc2ccccc21 (configuration not stated) 20.1%, O=C(CC1C(=O)NCCN1Cc1ccccc1)NCCN1CCCCC1=O (configuration not stated) 4.62%, Cc1ccccc1NC(=O)c1cnn(-c2ccccc2)c1C -7.17%, NC(=S)NCc1cccnc1 -0.39%, CCn1cc(S(=O)(=O)CC(=O)NC2CCCCC2)c2ccccc21 -2.6%, CCOC(=O)N1CCN(S(=O)(=O)c2ccc(C)c(C(=O)NC3CCCCC3)c2)CC1 5.81%, c1ccc2nc(-c3ccc4c(c3)OCO4)ccc2c1 5.74%, CCNc1ccccc(-c2ccc3ccccc3n2)c1=O 14.5%, COc1ccc(NC(=O)c2cc(S(=O)(=O)N3CCCCC3)ccc2N2CCCCC2)cn1 5.2% and 0.78%, O=C(/C=C/c1ccco1)Nc1cccnc1 1%, O=C(/C=C/c1ccco1)Nc1ccccn1 1.75%, Cn1c(=O)c2c(ncn2CC(=O)N/N=C/C=C/c2ccccc2[N+](=O)[O-])n(C)c1=O 10.3%, COc1ccccc1/C=C/C=N/NC(=O)c1ccncc1 -1.29%, O=C(N/N=C/C=C/c1ccccc1)c1ccncc1 -6.12%, Cn1c(=O)c2c(ncn2CC(=O)N/N=C/C=C/c2ccccc2)n(C)c1=O 7.57%, O=C(c1ccco1)N(c1ccccn1)c1ccccn1 3.18%, O=C(C=Cc1ccco1)c1ccco1 3.42%, OC(CNCCNc1ncccc1C(F)(F)F)Cn1ccc2ccccc21 (configuration not stated) 4.3%
